The results in this text go back to ChEMBL document CHEMBL1961873, “Compounds: GSK PKIS; Assays: Nanosyn kinase panel” (2012).

For experiment [1], the target named is MAP/microtubule affinity-regulating kinase 3 (Homo sapiens) (UniProt P27448). The settings on record: at 1 µM.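 Note: reported values are averaged percent inhibition of MARK3.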
Experiment [2] addresses T1, MAP/microtubule affinity-regulating kinase 4 (Homo sapiens) (UniProt Q96L34).
T1 sequence (whole entry): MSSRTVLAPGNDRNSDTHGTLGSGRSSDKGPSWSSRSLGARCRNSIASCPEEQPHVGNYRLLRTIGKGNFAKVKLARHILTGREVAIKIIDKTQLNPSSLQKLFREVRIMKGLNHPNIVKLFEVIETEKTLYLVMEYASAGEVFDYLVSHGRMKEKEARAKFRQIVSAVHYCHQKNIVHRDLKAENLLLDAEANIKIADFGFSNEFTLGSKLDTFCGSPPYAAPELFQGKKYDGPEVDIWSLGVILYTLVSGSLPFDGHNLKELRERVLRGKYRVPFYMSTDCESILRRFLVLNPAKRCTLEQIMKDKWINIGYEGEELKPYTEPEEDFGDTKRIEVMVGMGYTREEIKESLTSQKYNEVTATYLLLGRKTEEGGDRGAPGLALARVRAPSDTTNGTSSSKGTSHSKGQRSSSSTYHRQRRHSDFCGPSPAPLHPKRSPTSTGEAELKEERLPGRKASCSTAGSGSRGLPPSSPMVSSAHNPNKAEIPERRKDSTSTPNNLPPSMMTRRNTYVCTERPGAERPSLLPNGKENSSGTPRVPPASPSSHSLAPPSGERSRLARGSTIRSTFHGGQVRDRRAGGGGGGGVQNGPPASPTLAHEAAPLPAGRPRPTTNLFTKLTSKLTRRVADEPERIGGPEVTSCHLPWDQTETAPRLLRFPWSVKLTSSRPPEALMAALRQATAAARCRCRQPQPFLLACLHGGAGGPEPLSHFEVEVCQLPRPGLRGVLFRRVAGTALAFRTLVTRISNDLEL
The note with it: at 0.1 µM.

Experiment [3] addresses T1, MAP/microtubule affinity-regulating kinase 4 (Homo sapiens). The settings on record: at 1 µM.
The target of experiment [4] is Maternal embryonic leucine zipper kinase (Homo sapiens) (UniProt Q14680). The note with it: at 0.1 µM.
Experiment [5] has the same target. The note with it: at 1 µM.
The target in experiment [6] is MAP kinase-interacting serine/threonine-protein kinase 1 (Homo sapiens) (UniProt Q9BUB5). The settings on record: at 0.1 µM.
The target is the same in experiment [7]. The note with it: at 1 µM.
Experiment [8] concerns the target MAP kinase-interacting serine/threonine-protein kinase 2 (Homo sapiens) (UniProt Q9HBH9). The settings on record: at 0.1 µM.
Experiment [9] shares this target. The note with it: at 1 µM.
Experiment [10] concerns the target Serine/threonine-protein kinase MARK2 (Homo sapiens) (UniProt Q7KZI7). The note with it: at 0.1 µM.
Experiment [11] has the same target. The settings on record: at 1 µM.
The target of experiment [12] is PAS domain-containing serine/threonine-protein kinase (Homo sapiens) (UniProt Q96RG2). The note with it: at 0.1 µM.
The target is the same in experiment [13]. The note with it: at 1 µM.
The target in experiment [14] is Phosphorylase b kinase gamma catalytic chain, skeletal muscle/heart isoform (Homo sapiens) (UniProt Q16816). The settings on record: at 0.1 µM.
For experiment [15] the target is unchanged. The note with it: at 1 µM.
Experiment [16] concerns the target T2, Phosphorylase b kinase gamma catalytic chain, liver/testis isoform (Homo sapiens) (UniProt P15735).
T2 sequence (whole entry): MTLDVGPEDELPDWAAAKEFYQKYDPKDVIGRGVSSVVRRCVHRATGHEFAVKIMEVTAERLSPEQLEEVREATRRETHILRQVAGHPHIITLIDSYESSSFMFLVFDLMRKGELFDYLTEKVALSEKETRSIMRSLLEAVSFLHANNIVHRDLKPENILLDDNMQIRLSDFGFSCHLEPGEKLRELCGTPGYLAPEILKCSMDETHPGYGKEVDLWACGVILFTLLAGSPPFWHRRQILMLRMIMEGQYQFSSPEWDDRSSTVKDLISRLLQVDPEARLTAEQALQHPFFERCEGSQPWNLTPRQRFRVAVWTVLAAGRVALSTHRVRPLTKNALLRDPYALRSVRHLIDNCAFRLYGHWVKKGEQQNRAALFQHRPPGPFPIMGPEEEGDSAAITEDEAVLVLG
The note with it: at 0.1 µM.

The target in experiment [17] is T2, Phosphorylase b kinase gamma catalytic chain, liver/testis isoform (Homo sapiens). The settings on record: at 1 µM.
Experiment [18] has as its target Serine/threonine-protein kinase pim-1 (Homo sapiens) (UniProt P11309). The settings on record: at 0.1 µM.
Experiment [19] has the same target. The settings on record: at 1 µM.
In experiment [20] the target is Serine/threonine-protein kinase pim-2 (Homo sapiens) (UniProt Q9P1W9). The note with it: at 0.1 µM.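 Note: reported value is the mean percent inhibition of PIM2, measured in the GSK PKIS kinase inhibitor set screen.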
Sequence of Serine/threonine-protein kinase pim-2 (Homo sapiens) (Q9P1W9 whole entry, looked up): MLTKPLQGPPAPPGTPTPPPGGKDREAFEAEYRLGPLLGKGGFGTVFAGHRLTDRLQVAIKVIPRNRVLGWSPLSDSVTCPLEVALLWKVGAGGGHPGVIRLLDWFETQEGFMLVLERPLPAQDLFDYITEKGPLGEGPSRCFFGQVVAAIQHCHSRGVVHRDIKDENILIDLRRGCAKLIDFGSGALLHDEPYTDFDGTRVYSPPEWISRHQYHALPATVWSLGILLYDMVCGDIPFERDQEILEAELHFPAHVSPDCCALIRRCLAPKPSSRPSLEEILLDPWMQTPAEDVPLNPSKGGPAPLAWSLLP

Sequence of MAP/microtubule affinity-regulating kinase 3 (Homo sapiens) (P27448 whole entry, looked up): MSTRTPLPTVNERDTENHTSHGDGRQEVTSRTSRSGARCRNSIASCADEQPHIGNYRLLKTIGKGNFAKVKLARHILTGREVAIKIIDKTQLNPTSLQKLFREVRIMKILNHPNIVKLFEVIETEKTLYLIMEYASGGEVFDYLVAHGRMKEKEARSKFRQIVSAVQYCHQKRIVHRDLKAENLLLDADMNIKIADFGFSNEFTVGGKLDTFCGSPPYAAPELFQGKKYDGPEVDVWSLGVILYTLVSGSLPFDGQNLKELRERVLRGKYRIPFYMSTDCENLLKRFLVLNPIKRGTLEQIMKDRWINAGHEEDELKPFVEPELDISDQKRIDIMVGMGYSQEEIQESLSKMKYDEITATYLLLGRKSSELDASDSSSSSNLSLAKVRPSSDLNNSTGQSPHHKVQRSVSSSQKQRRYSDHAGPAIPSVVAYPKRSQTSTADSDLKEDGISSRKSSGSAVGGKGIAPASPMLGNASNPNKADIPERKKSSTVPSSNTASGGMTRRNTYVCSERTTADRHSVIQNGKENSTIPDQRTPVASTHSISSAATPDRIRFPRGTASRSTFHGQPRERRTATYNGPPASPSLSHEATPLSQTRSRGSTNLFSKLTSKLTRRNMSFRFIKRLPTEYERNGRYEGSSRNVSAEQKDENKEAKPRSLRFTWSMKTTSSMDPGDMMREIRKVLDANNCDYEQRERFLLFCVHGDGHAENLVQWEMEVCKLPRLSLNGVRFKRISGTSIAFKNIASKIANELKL
Sequence of MAP kinase-interacting serine/threonine-protein kinase 1 (Homo sapiens) (Q9BUB5 whole entry, looked up): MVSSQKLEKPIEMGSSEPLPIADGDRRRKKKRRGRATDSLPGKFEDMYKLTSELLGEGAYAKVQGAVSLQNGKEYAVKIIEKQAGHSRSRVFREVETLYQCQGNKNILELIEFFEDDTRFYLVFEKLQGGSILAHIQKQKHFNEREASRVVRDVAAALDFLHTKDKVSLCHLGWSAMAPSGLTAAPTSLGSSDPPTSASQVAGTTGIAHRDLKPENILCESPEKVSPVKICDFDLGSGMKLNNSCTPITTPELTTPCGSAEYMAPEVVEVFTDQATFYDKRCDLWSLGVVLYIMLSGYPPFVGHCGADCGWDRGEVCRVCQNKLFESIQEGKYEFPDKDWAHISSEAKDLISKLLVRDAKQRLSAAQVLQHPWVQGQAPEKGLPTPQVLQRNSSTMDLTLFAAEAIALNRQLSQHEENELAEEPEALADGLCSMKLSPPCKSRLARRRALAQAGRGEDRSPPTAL
Sequence of Maternal embryonic leucine zipper kinase (Homo sapiens) (Q14680 whole entry, looked up): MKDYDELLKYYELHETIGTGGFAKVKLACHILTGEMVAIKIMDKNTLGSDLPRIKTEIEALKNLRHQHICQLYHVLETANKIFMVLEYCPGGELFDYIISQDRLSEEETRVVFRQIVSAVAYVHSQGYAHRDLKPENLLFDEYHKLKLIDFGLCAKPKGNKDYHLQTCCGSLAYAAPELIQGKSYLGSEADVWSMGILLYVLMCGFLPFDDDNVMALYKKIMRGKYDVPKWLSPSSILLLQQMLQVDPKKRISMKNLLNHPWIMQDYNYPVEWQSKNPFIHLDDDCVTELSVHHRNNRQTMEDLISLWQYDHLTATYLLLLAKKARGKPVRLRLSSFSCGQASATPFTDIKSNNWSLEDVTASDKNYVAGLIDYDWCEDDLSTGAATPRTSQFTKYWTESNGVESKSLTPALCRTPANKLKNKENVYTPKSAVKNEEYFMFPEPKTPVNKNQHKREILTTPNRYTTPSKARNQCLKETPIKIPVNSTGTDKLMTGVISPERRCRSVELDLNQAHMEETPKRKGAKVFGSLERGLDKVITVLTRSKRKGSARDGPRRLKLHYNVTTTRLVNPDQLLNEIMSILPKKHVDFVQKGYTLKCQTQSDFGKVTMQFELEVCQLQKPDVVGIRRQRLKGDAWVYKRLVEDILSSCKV
Sequence of PAS domain-containing serine/threonine-protein kinase (Homo sapiens) (Q96RG2 whole entry, the tested form may be a part): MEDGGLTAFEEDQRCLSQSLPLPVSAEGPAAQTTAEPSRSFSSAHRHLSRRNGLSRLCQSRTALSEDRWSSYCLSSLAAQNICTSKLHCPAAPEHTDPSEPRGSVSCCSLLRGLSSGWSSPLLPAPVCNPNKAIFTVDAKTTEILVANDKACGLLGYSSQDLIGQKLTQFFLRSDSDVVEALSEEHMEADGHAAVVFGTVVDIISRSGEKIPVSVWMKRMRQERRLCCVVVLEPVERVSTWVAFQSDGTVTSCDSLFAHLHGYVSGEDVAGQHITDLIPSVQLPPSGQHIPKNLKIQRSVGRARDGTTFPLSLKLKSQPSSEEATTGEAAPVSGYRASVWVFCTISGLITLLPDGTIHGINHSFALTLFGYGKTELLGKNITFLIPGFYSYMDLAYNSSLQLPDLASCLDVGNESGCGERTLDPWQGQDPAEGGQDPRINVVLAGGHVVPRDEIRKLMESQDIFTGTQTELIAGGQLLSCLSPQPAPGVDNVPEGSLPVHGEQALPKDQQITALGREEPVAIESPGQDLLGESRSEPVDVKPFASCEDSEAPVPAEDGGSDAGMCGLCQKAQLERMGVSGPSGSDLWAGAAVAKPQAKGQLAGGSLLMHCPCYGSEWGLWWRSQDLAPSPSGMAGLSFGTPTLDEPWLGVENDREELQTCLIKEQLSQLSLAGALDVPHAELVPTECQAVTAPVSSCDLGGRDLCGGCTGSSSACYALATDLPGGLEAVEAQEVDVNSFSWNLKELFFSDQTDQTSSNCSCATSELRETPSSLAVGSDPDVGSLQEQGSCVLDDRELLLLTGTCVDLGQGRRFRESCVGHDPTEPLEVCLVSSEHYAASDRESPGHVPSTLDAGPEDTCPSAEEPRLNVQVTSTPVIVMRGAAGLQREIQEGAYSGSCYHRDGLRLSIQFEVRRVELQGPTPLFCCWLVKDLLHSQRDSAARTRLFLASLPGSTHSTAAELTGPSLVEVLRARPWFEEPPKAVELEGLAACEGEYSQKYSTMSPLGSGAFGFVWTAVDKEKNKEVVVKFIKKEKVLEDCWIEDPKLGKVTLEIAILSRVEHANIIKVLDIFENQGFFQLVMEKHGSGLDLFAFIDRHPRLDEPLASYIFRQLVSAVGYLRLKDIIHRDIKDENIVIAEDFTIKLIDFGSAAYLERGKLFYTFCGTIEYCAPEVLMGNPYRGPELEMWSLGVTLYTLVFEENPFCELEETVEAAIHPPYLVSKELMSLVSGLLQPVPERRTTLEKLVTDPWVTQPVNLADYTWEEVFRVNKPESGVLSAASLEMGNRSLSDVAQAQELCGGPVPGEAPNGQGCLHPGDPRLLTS
Sequence of Phosphorylase b kinase gamma catalytic chain, skeletal muscle/heart isoform (Homo sapiens) (Q16816 whole entry, looked up, canonical isoform): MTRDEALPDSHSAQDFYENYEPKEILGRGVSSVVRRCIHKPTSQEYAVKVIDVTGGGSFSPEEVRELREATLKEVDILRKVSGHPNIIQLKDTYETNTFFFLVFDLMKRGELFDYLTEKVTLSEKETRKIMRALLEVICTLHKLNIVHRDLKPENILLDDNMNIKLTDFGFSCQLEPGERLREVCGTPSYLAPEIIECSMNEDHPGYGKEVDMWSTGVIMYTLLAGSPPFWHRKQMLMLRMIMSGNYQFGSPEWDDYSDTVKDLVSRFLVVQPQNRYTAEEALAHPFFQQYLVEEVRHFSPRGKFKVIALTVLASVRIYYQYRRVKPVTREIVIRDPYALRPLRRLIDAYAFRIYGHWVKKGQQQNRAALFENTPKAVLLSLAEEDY
Sequence of Serine/threonine-protein kinase MARK2 (Homo sapiens) (Q7KZI7 whole entry): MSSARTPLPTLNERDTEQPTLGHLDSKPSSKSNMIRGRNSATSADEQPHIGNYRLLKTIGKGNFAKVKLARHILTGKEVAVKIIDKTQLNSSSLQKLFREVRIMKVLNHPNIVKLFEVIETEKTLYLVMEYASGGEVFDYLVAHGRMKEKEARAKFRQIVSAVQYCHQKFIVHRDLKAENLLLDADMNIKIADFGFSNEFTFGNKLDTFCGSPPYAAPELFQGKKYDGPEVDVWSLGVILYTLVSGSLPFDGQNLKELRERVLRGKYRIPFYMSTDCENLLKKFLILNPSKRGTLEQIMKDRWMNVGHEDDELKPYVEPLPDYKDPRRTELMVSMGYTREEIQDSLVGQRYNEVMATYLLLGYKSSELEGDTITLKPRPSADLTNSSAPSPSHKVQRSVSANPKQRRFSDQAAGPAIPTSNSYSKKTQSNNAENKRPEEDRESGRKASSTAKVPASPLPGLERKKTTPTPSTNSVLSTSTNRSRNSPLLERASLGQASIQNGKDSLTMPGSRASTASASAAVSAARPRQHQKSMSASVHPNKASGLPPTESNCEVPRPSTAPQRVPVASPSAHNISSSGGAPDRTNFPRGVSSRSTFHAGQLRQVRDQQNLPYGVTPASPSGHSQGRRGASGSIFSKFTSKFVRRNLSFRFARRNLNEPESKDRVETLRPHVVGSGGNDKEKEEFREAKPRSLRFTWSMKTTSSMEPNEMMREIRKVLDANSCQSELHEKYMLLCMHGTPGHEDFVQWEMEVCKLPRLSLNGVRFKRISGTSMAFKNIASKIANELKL
Sequence of Serine/threonine-protein kinase pim-1 (Homo sapiens) (P11309 whole entry, looked up): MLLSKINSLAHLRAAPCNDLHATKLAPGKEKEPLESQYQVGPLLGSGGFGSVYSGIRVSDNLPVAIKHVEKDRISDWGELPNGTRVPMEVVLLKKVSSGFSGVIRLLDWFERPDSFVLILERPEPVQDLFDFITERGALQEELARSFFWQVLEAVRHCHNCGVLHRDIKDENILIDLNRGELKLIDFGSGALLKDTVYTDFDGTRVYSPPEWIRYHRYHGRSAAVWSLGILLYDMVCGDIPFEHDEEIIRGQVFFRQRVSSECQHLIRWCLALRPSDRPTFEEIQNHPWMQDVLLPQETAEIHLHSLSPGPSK

`NS(=O)(=O)c1ccc(N/N=C2\C(=O)Nc3ccc4ncccc4c32)cc1`: the inhibition (in general, the drop in the measured response relative to a control, in per cent) amounted to 40.9% in experiment [1]; 11.4% in [2]; 52% in experiment [3]; 50.3% in experiment [4]; 93.4% in experiment [5]; 4% in experiment [6]. The inhibition in experiment [7] was 19.4%; in [8] it was 2.52%; in [9], 20.4%; in [10] it was 5.97%; in [11], 35.3%; in experiment [12] it was -0.19%. The inhibition in [13] was -1.87%; in experiment [14], 11.2%; in experiment [15], 50%; in experiment [16], 3.72%; in experiment [17], 14.1%; in experiment [18] it was 1.89%. Further, the inhibition turned out to be 15.9% in experiment [19] and 1.2% in experiment [20].
For the compound `COc1cc2ncn(-c3cc(OCc4ccccc4C(F)(F)F)c(C(=O)N(C)C)s3)c2cc1OC`, the inhibition in experiment [1] is 3.36%; in [2], -0.78%; in experiment [3], 0.92%; in experiment [4], 2.15%; in [5], 1.97%; in experiment [6], 0.52%. Besides, the inhibition in experiment [7] was 3.31%; in experiment [8], -0.13%; in experiment [9], 2.71%; in experiment [10], -2.4%; in experiment [11], -0.58%; in experiment [12] it was -1.08%. The inhibition in [13] is 0.41%; in experiment [14] it was -0.58%; in experiment [15], 1.87%; in experiment [16] it was -1.54%; in experiment [17], -0.32%; in experiment [18] it was 0.36%. For the same compound, the inhibition in [19] was -0.31%; in experiment [20] it was -0.26%.
Turning to `Cc1cccc(Nc2ncc(-c3ccccc3)o2)c1`, the inhibition amounted to 9.41% in experiment [1]; 1.51% in experiment [2]; 6.57% in experiment [3]; 3.78% in experiment [4]; 9.64% in experiment [5]; 1.9% in experiment [6]. Besides, the inhibition is 1.76% in [7]; 3.35% in experiment [8]; 8.3% in experiment [9]; 2.22% in experiment [10]; 6.99% in experiment [11]; -0.74% in experiment [12]. For the same compound, the inhibition in experiment [13] worked out at 1.15%; in experiment [14] it was 2.49%; in [15], 0.97%; in experiment [16] it was 2.92%; in experiment [17], 3.71%; in experiment [18], 1.11%. In addition, the inhibition in experiment [19] was 0.94%; in [20], 0.15%.
Turning to `CC(C)(CO)CNC(=O)c1ccc2c(c1)/C(=N/Nc1ccc(S(N)(=O)=O)cc1)C(=O)N2`, the inhibition in experiment [1] is 36.6%; in experiment [2], 7.2%; in [3], 42.6%; in experiment [4], 18.8%; in experiment [5], 72.7%; in experiment [6], 0.85%. For the same compound, the inhibition is 3.37% in [7]; -0.26% in experiment [8]; 9.44% in experiment [9]; 3.29% in experiment [10]; 32.2% in experiment [11]; 1.39% in [12]. For the same compound, the inhibition in [13] was found to be 0.43%; in experiment [14], 6.19%; in [15], 29.9%; in experiment [16], 0.52%; in [17], 3.4%; in experiment [18] it was 2.44%. Moreover, the inhibition in experiment [19] came to 18.9%; in experiment [20] it was 0.31%.
With `COC(=O)Nc1nc2ccc(S(=O)(=O)c3ccc(NC(=O)Nc4cc(C(F)(F)F)ccc4F)cc3)cc2[nH]1`, the inhibition in [1] amounted to 0.83%; in experiment [2], 1.2%; in experiment [3], 1.06%; in [4], 1.64%; in experiment [5] it was 4.33%; in [6], 1.27%. For the same compound, the inhibition in experiment [7] is 1.87%; in [8], 1%; in experiment [9], 0.01%; in [10], -2.72%; in [11], 1.75%; in experiment [12] it was 0.31%. The inhibition is -0.77% in [13]; 1.75% in [14]; 1.03% in experiment [15]; 2.73% in experiment [16]; 0.31% in experiment [17]; 0.78% in experiment [18]. Also, the values for the inhibition in experiment [19] and in experiment [20] were 1.71% and -0.06%, respectively.
Turning to `CS(=O)(=O)CCNCc1coc(-c2ccc3ncnc(Nc4ccc(OCc5ccccc5)cc4)c3c2)c1`, the inhibition was 3.7% in experiment [1]; 1.75% in experiment [2]; 1.07% in experiment [3]; 3.52% in [4]; 6.96% in experiment [5]; 3.46% in experiment [6]. Also, the inhibition in experiment [7] was 9.67%; in experiment [8], 3.42%; in experiment [9] it was 14.1%; in [10] it was -0.55%; in experiment [11] it was 2.39%; in experiment [12], 0.45%. Also, the inhibition was 0.89% in experiment [13]; 2.33% in [14]; 6.25% in [15]; 3.94% in experiment [16]; 3.59% in [17]; 1.45% in experiment [18]. In addition, the inhibition was 1.25% in experiment [19] and -0.56% in experiment [20].
Regarding `COc1ccc(-c2oc3ncnc(N)c3c2-c2ccc(NC(=O)Nc3cc(C(F)(F)F)ccc3F)cc2)cc1`, the inhibition is 5.58% in experiment [1]; 1.52% in [2]; 5.32% in experiment [3]; 4.39% in experiment [4]; -9.28% in experiment [5]; 9.84% in [6]. Moreover, the inhibition in [7] stood at 46.6%; in [8], 9.42%; in experiment [9], 56.3%; in experiment [10] it was 0.01%; in experiment [11], 0.81%; in experiment [12], 1.45%. Moreover, the inhibition in experiment [13] was 4.43%; in [14] it was 4.93%; in [15] it was 16.9%; in experiment [16], 6.42%; in [17], 9.75%; in [18], -0.3%. The inhibition in experiment [19] worked out at 0.75%; in experiment [20], 0.28%.
